The target of one experiment is Albumin (Bos taurus) (UniProt P02769). The experiment in a line: bovine serum albumin binders on microarray, profiling panel, artefact control for SMM control protein annotation, biochemical, small-molecule microarray, Alexa647 label, 635/667 nm fluorescence (AID 1118).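 Further: score merges 667 nm emission intensity and signal-to-noise per printed compound spot.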 The note with it: BSA-A647 binding, fluorescence 635 nm, higher = more signal.
Experiment [1] in a line: small-molecule microarray binders of probe aXIP, primary screen, biochemical, NeuroSMM set, 635/667 nm fluorescence (AID 1119).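 Further: probe is the protein aXip251-270 applied at 1 µg/mL to compound-printed slides; binding of probe to printed compounds measured as 667 nm fluorescence plus signal to noise.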 Particulars: higher = more signal, called active from +8 up or from −8 down.
Experiment [2] is described as follows: small-molecule binders of probe aNOTCH3, primary screen, biochemical, small-molecule microarray, 635/667 nm fluorescence (AID 1120).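 Further: probe is a biotin-tagged antibody raised against NOTCH3 rather than NOTCH3 protein; score merges spot fluorescence near 667 nm with spot signal to noise.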 Particulars: higher = more signal.
A short description of experiment [3]: small-molecule binders of probe aNOTCH2, primary screen, biochemical, small-molecule microarray, 635/667 nm fluorescence (AID 1121).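 Further: score merges feature fluorescence read at 667 nm with its signal to noise.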 The note with it: higher = more signal.
Experiment [4] addresses Carbonic anhydrase 2 (Homo sapiens) (UniProt P00918). Put plainly: CAII small-molecule binders, profiling panel, biochemical, small-molecule microarray, Alexa647-labelled CAII (AID 1122). Particulars: CAII-A647 binding fluorescence, higher = more signal.
A short description of experiment [5]: COS7 lysate on small-molecule microarray, probe aHis, 635 nm (AID 1123).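 Further: z-score combines 667nm fluorescence intensity with signal-to-noise per printed compound spot.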 Particulars: COS7 cell lysate, fluorescence, higher = more signal.
Experiment [6] can be described thus: compound binding in COS7 lysate, probe aLAP1, primary screen, cell lysate, small-molecule microarray (AID 1124).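 Further: lysate comes from COS7 cells expressing LAP1 and is applied at 0.3 µg/mL; score merges spot fluorescence near 667 nm with signal-to-noise over triplicate slides.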 Particulars: probe aLAP1, fluorescence, higher = more signal.
For a further experiment, the system named is Sam68 (KHDRBS1). Put plainly: Sam68 small-molecule binders, primary screen, biochemical, small-molecule microarray, 635 nm fluorescence (AID 1125).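 Further: score merges 667 nm channel intensity with signal to noise over triplicate slides.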 Particulars: small-molecule microarray binding, higher = more signal.
The test system of experiment [7] is Chordin-like protein 2 (CHRDL2). Put plainly: CHRDL2 small-molecule binders, primary screen, biochemical, small-molecule microarray, 635 nm fluorescence (AID 1126).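 Further: printed compound slides probed with Chrdl2 protein at 4 µg/mL for 1 h at 4 C; score merges 667 nm emission intensity with signal to noise over three replicate slides.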 The note with it: small-molecule microarray binding, fluorescence 635 nm; higher = more signal.
The target of experiment [8] is Concanavalin-A (Canavalia ensiformis) (UniProt P02866). Put plainly: ConA small-molecule binders, primary screen, artefact control for SMM control protein annotation, biochemical, small-molecule microarray, Alexa647 label, 635 nm (AID 1127).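 Further: z combines 667 nm emission intensity with signal-to-noise across three replicate slides.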 Particulars: ConA-A647 binding fluorescence, higher = more signal.
The nature of experiment [9]: anti-His antibody binders, primary screen, artefact control for SMM control protein annotation, biochemical, small-molecule microarray, 635 nm fluorescence (AID 1128).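 Further: score merges feature fluorescence with signal-to-noise for each printed compound spot.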 The note with it: anti-His Alexa647 antibody binding, higher = more signal.
Experiment [10] has as its system Human papillomavirus type 1a E7 protein (residues 1-88). Put plainly: HPV1a E7 small-molecule binders, primary screen, biochemical, small-molecule microarray, residues 1-88, 635 nm (AID 1129). The note with it: small-molecule microarray binding, fluorescence 635 nm; higher = more signal.
The target in experiment [11] is Focal adhesion kinase 1 (Homo sapiens) (UniProt Q05397). Put plainly: small-molecule microarray binders of FAK, primary screen, biochemical, 635/667 nm fluorescence, BSA, DTT (AID 1130).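 Further: composite of spot emission at 667 nm and signal to noise over triplicate slides.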 The note with it: PTK2 binding, 635 nm fluorescence, higher = more signal.
The test system of experiment [12] is Fibrinogen (Alexa647-labelled). Put plainly: fibrinogen binders on compound microarrays, profiling panel, artefact control for SMM control-protein annotation, biochemical, small-molecule microarray, 635/667 nm fluorescence (AID 1131).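 Further: z-score merges 667 nm fluorescence with per-spot signal-to-noise over triplicate slides.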 Particulars: fibrinogen-A647 binding fluorescence, higher = more signal.
The target of experiment [13] is Follistatin (Homo sapiens) (UniProt P19883). Put plainly: follistatin binders on small-molecule microarrays, primary screen, biochemical, small-molecule microarray, 635/667 nm fluorescence (AID 1132). Particulars: FST binding, 635 nm fluorescence, higher = more signal.
Experiment [14] concerns the target Fibroblast growth factor 2 (Homo sapiens) (UniProt P09038). The experiment in a line: FGF2 binders on small-molecule microarrays, primary screen, biochemical, small-molecule microarray, 635/667 nm fluorescence (AID 1133). The note with it: small-molecule microarray binding, FGF2, fluorescence 635/667; higher = more signal.
Experiment [15] is described as follows: mitochondrial membrane potential change in A549 cells, profiling panel, cell-based, JC-1 fluorescence, basal, 24 h, 100 nL (AID 1138).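 Further: A549 lung adenocarcinoma cells under basal conditions with no added stimulus; test concentration not given here.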 Particulars: higher = more signal.
The subject of a further experiment is Lefty1. Put plainly: Lefty1 binders on small-molecule microarrays, primary screen, biochemical, small-molecule microarray, 635/667 nm fluorescence (AID 1139). Particulars: small-molecule microarray binding, fluorescence 635/667; higher = more signal.
Experiment [16] concerns wheat germ agglutinin (Triticum aestivum), Alexa647-labelled. The experiment in a line: wheat germ agglutinin binders on compound microarrays, profiling panel, artefact control for SMM control-protein annotation, biochemical, small-molecule microarray, 635/667 nm fluorescence (AID 1140).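 Further: score merges 667 nm feature emission with signal to noise over triplicate slides.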 Particulars: WGA-A647 binding, 635 nm fluorescence, higher = more signal.
Experiment [17] addresses Luciferin 4-monooxygenase (Photinus pyralis) (UniProt P08659). Put plainly: firefly luciferase enzyme inhibitors, primary screen, biochemical, luminescence, purified enzyme, 2006 set (AID 1141).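 Further: cell-free assay with purified firefly luciferase at 100 ng per well in PBS; test concentration not given here.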 The note with it: SteadyGlo luminescence, 30 min, higher = more signal, called active from +8 up or from −8 down.

Active and inactive are the calls of the source.

Fibroblast growth factor 2 (Homo sapiens), sequence (P09038 whole entry, looked up): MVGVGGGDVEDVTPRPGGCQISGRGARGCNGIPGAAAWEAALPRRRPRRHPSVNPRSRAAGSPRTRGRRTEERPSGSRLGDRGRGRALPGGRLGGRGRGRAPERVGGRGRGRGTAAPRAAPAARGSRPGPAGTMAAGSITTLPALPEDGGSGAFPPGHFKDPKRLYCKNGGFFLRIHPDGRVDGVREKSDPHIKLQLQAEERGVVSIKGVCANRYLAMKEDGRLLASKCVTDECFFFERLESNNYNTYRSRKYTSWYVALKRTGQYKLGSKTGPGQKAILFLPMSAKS
Focal adhesion kinase 1 (Homo sapiens), sequence (Q05397 whole entry, looked up): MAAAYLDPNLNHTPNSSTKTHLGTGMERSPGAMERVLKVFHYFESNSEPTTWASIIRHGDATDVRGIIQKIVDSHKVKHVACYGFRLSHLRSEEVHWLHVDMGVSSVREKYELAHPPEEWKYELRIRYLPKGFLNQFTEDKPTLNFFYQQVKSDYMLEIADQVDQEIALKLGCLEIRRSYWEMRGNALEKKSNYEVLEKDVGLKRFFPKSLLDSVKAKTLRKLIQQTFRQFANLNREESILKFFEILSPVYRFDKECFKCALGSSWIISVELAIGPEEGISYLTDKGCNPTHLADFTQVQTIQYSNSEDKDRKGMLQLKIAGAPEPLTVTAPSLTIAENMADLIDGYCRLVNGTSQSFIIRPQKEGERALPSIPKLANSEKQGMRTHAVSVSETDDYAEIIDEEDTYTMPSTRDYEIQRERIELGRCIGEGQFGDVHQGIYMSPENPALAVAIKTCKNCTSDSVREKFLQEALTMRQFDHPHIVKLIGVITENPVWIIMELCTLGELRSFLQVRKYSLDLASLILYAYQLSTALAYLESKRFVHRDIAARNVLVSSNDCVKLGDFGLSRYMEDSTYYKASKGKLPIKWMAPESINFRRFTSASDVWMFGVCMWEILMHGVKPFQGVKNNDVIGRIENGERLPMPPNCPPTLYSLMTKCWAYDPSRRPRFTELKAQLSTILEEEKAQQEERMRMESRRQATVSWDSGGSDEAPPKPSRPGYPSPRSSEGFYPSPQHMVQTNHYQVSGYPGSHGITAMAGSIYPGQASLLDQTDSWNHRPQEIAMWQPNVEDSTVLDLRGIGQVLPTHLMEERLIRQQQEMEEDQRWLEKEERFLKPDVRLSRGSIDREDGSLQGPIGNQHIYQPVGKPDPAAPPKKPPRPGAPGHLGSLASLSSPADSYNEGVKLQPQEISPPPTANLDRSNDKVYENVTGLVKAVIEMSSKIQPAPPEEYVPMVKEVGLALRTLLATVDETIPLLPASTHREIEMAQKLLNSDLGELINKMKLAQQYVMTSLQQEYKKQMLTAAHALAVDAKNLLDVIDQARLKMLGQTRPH
Concanavalin-A (Canavalia ensiformis), sequence (P02866 whole entry, looked up): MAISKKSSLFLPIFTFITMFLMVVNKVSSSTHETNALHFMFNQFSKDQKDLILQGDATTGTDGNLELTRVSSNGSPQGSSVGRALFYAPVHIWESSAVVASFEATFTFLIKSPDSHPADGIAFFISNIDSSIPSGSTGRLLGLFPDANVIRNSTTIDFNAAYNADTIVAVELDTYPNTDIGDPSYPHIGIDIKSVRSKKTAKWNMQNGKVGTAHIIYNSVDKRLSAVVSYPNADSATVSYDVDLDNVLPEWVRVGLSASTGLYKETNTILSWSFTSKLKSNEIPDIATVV
Follistatin (Homo sapiens), sequence (P19883 whole entry, looked up): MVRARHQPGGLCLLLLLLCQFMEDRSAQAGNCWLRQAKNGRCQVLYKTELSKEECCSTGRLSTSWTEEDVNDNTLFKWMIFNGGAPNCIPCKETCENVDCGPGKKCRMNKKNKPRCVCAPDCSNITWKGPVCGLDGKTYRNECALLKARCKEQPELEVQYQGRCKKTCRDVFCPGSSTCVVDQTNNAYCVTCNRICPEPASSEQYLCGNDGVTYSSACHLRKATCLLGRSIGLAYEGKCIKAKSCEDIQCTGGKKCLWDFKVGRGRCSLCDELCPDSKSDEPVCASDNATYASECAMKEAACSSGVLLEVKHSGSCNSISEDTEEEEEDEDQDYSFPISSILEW
Albumin (Bos taurus), sequence (P02769 whole entry, looked up): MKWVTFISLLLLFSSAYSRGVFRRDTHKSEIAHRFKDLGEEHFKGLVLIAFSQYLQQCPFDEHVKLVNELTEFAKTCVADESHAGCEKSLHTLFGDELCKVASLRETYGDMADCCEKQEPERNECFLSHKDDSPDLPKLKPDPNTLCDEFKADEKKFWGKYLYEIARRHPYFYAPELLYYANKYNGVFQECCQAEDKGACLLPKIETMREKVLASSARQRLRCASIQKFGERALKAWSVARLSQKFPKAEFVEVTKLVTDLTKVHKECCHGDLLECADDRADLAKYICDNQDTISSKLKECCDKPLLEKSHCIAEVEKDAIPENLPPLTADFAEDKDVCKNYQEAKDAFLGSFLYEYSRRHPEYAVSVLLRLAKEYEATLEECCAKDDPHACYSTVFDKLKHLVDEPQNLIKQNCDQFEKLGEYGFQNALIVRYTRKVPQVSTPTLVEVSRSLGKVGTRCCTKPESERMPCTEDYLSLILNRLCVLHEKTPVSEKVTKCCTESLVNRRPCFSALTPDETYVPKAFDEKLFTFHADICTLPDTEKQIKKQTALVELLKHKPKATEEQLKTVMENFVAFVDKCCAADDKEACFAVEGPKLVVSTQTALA
Luciferin 4-monooxygenase (Photinus pyralis), sequence (P08659 whole entry, looked up): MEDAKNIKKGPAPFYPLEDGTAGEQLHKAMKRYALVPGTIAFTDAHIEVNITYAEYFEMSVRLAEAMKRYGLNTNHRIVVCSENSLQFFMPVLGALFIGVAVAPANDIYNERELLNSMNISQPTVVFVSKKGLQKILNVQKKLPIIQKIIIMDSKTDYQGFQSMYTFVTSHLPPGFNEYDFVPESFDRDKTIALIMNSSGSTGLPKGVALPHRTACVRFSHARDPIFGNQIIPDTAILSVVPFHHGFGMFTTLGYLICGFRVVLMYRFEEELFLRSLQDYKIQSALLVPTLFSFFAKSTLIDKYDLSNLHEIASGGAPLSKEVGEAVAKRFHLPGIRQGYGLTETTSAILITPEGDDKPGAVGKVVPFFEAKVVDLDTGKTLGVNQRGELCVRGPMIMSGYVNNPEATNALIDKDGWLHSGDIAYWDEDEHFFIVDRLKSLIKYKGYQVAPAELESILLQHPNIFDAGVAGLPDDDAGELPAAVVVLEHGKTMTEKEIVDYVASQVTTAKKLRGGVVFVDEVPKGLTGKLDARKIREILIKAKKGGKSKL

Regarding `[N-]=[N+]=NCc1ccccc1[C@@H]1OC(c2ccc(OCCCO)cc2)=N[C@]1(CCS(=O)(=O)c1ccccc1)C(=O)N1CCCCC1`, the composite z-score was 0.997 with Albumin (Bos taurus); 0.739 in experiment [2]; -0.124 in experiment [3]; 0.754 in experiment [4]; 2.85 in experiment [5]; 0.475 in experiment [6]. Further, the composite z-score in the experiment on Sam68 (KHDRBS1) was 1.29; in experiment [7] it was -0.59; in experiment [8] it was 1.17; in experiment [9], 0.621; in experiment [10], 1.26; in [11] it was 0.0201. Also, the composite z-score in experiment [12] came out at 1.08; in [13] it was 0.981; in experiment [14] it was 0.432; in the experiment with Lefty1 it was 0.275; in experiment [16], 1.02. Further, the composite Z-score in experiment [1] is -0.228 (inactive). The z-score in experiment [15] was -0.706; in experiment [17], -0.938 (inactive).

As to `CN1C(=O)C2C=CC(C(O)C=Cc3ccc([N+](=O)[O-])cc3)N(Nc3ccccc3)C2C1=O` (stereo not given), the composite z-score is 0.988 with Albumin (Bos taurus); 0.255 in experiment [2]; -0.0894 in [3]; 0.624 in experiment [4]; 1.21 in experiment [5]; 0.19 in [6]. The composite z-score was 1.3 in the experiment with Sam68 (KHDRBS1); 0.674 in experiment [7]; 0.988 in experiment [8]; 1.26 in [9]; 1.24 in experiment [10]; 0.198 in experiment [11]. Further, the composite z-score was found to be 1.01 in experiment [12]; 1.1 in [13]; 0.028 in experiment [14]; 0.637 with Lefty1; 0.289 in experiment [16]. The composite Z-score in [1] was 0.268 (inactive). The values for the z-score in [15] and in [17] were 0.509 and -1.02 (inactive), respectively.

In the case of `C[N+](C)(C)CCCC[C@@H]1NC(=O)[C@@H]2C[C@H](C(=O)NCCCCCN)[C@H](c3ccc(O)cc3)N2C1=O`, the composite z-score with Albumin (Bos taurus) was 0.877; in [2], 0.363; in [3], 0.154; in experiment [4] it was 0.72; in experiment [5], 1.53; in experiment [6], 1.02. The composite z-score with Sam68 (KHDRBS1) is 1.19; in experiment [7] it was 0.248; in experiment [8] it was 1.15; in [9], 2.08; in experiment [10], 1.05; in [11], 0.0992. Besides, the composite z-score in experiment [12] was 0.927; in [13], 1.4; in [14], 1.8; in the experiment on Lefty1 it was 1.64; in experiment [16], 0.87. For the same compound, the composite Z-score in [1] is 1.01 (inactive). Further, the z-score is 0.962 in experiment [15] and -1.26 (inactive) in experiment [17].

With `O=C1OCCC=C[C@H]2OC34C=CCN(Cn5nnc6ccccc65)C(=O)[C@H]3N(CCO)C(=O)[C@@H]4C12` (stereo not given in full), the composite z-score is 0.995 in the experiment with Albumin (Bos taurus); -0.475 in experiment [2]; -0.227 in experiment [3]; 0.866 in experiment [4]; -0.403 in experiment [5]; -0.38 in experiment [6]. Further, the composite z-score is -0.75 in the experiment on Sam68 (KHDRBS1); -1.75 in experiment [7]; -1.75 in [8]; -0.459 in [9]; -0.566 in [10]; -0.225 in [11]. The composite z-score was -0.934 in [12]; -0.851 in experiment [13]; -1.3 in [14]; -1.31 in the experiment on Lefty1; 0.522 in [16]. In addition, the composite Z-score in experiment [1] is 0.6 (inactive). Besides, the z-score in [15] is -0.758; in [17], 0.612 (inactive).

In the case of `CN(C)C(=O)[C@]1(Cc2ccccc2)N=C(c2ccc(OCCCO)cc2)O[C@@H]1c1ccccc1N=[N+]=[N-]`, the composite z-score with Albumin (Bos taurus) was 0.784; in [2] it was 0.23; in [3], -0.0145; in experiment [4], 0.782; in experiment [5], 2.12; in experiment [6] it was 0.764. Further, the composite z-score was 1.32 in the experiment with Sam68 (KHDRBS1); -0.199 in experiment [7]; 1.1 in experiment [8]; 2.47 in experiment [9]; 1.2 in experiment [10]; 0.203 in experiment [11]. Besides, the composite z-score in experiment [12] was found to be 0.96; in experiment [13] it was 1.33; in experiment [14], 1.63; in the experiment on Lefty1 it was 0.244; in experiment [16] it was 0.702. In [1], the composite Z-score is 0.431 (inactive). Also, the z-score in experiment [15] is 0.702; in experiment [17] it was -5.05 (inactive).

Turning to `CO[C@H]1O[C@H](CO)[C@@H](OC(=O)Nc2ccccc2-c2ccccc2)[C@H](OC(=O)Nc2ccccc2-c2ccccc2)[C@@H]1OC(=O)Nc1ccccc1-c1ccccc1`, the composite z-score in the experiment with Albumin (Bos taurus) is 0.926; in [2], 0.0904; in experiment [3], -0.0513; in experiment [4], 0.374; in [5], 2.18; in [6] it was 0.75. The composite z-score in the experiment on Sam68 (KHDRBS1) was determined as 1.29; in experiment [7], 0.332; in experiment [8], 1.17; in experiment [9], 0.747; in experiment [10], 1.23; in experiment [11], 0.993. The composite z-score in experiment [12] came out at 0.906; in experiment [13], 1.2; in [14], 0.814; in the experiment with Lefty1, 0.55; in [16], 0.827. Besides, the composite Z-score in experiment [1] was 0.523 (inactive). Besides, the z-score is -0.00054 in experiment [15] and -0.858 (inactive) in experiment [17].

For `O=C1O[C@@H](c2ccccc2)[C@@H](c2ccccc2)N2[C@@H](c3ccc(OCCO)cc3)[C@]3(C(=O)Nc4ccc(C#CC5=CCCCC5)cc43)[C@@H](C(=O)N3CCCCCCC3)[C@H]12`, the composite z-score in the experiment with Albumin (Bos taurus) was determined as 0.425; in [2], 1.87; in [3], 0.988; in [4] it was 0.776; in experiment [5], 3.59; in experiment [6] it was 1.6. Besides, the composite z-score with Sam68 (KHDRBS1) was determined as 1.28; in [7], 1.42; in experiment [8] it was 1.13; in experiment [9], 1.41; in experiment [10], 1.23; in [11], 1.55. Besides, the composite z-score in [12] came to 0.772; in experiment [13], 1.39; in [14] it was 1.09; with Lefty1, 1.55; in experiment [16], 1.46. The composite Z-score in experiment [1] is 4.13 (inactive). For the same compound, the z-score is -1.02 in [15] and -1.13 (inactive) in [17].

On to `CCOC(=O)C1=CC[C@@H](c2ccccc2)N(S(=O)(=O)c2ccc(C)cc2)[C@H]1c1ccc(CC)cc1`, for which the composite z-score with Albumin (Bos taurus) was 0.847; in [2], 0.0749; in experiment [3], -0.0371; in experiment [4] it was 0.571; in experiment [5], 1.52; in experiment [6] it was 0.662. The composite z-score in the experiment on Sam68 (KHDRBS1) is 1.1; in [7], -0.0671; in experiment [8], 1.11; in experiment [9], 1.09; in experiment [10], 1.18; in experiment [11], 0.761. The composite z-score in [12] was 0.966; in experiment [13], 0.352; in [14], 0.286; with Lefty1, 0.245; in [16], 0.758. Besides, the composite Z-score in [1] is -0.579 (inactive). The z-score was 2.58 in experiment [15] and 1.46 (inactive) in experiment [17].
